Several values for one entry are separate records, joined by “and”; a condition that tells them apart may be missing. Identical values can stand only once. Inconclusive results are not listed. Activity calls are given as the source filed them. The call rests on the fitted dose curve.
Test: Nuclear factor erythroid 2-related factor 2/antioxidant responsive element (Nrf2/ARE) small molecule agonists: luciferase reporter gene qHTS assay in human keratinocytes (AID 1919969); further: nearly all actives have a fitted effect of over 35% in size
Settings: KeratinoSens HaCaT ARE-luciferase, luminescence, 24 h; series mostly up to 92.4 µM; activity, positive = activation: at the top concentration
From the text: National Center for Advancing Translational Sciences [NCATS]
Division of Preclinical Innovation [DPI]
U.S. Environmental Protection Agency [EPA]
National Institutes of Environmental Health Sciences [NIEHS]
National Toxicology Program [NTP]
U.S. Food and Drug Administration [FDA]
Oxidative stress has been implicated in the pathogenesis of a variety of diseases ranging from cancer to neurodegeneration. The antioxidant response element (ARE) signaling pathway plays an important role in the amelioration of oxidative stress. The KeratinoSens (Givaudan, Switzerland) is an in vitro test method which quantifies luciferase induction as a measure of activation of Keap1-Nrf2-antioxidationt/electrophile response element (ARE) dependant pathway in HaCaT human keratinocytes stably transfected with a selectable plasmid. The KeratinoSens assay is a cell-based assay with a reporter cell line to detect potential skin sensitizers by their ability to induce the Nrf2/ARE-response. The activation of the report gene under culture conditions can be detected by ONE-Glo Luciferase Assay System (Promega, Madison, WI). This cell line has been used to screen the Tox21 10K compound library to identify agonists that induce oxidative stress. The cytotoxicity of the Tox21 compound library against the KS-ARE cell line was tested in parallel by measuring the cell viability using CellTiter- Fluor assay system (Promega, Madison, WI) in the same wells.
HaCaT derived cell line KeratinoSens were dispensed at 1,500 cells/5uL/well in 1536-well white wall/solid bottom plates using a Multidrop Combi (ThermoFisher Scientific, Waltham, MA) dispenser. After the assay plates were incubated at 37 C/5% CO2 for 5 h, 23 nL of compounds dissolved in DMSO, positive controls or DMSO only was transferred to the assay plate by a pintool workstation (Kalypsys, San Diego, CA). The plates were incubated at 37 C/5% CO2 for 23 h, followed by addition of 1uL/well of CellTiter-Fluor reagent into the assay plates using a Flying Reagent Dispenser (Aurora Discovery, San Diego, CA) for cell viability readout that measures cytotoxicity. After 1 h incubation at 37 C/5% CO2 the fluorescence intensity was measured using a ViewLux (PerkinElmer, Shelton, CT) plate reader. Then 4uL/well of One-Glo were added using a Flying Reagent Dispenser. After the plates were incubated at room temperature for 30 min, the luminescence intensity in the assay plates was measured using ViewLux plate reader.
On the % scale 0 is the no-effect control and ±100 the full control effect; potency means the concentration at half of the fitted maximal effect.

| Compound | Potency | activity, positive = activation |
| --- | --- | --- |
| N#CSCc1ccccc1 | 68.9 µM (active) | – |
| O=C(CCCN1CCC2(CC1)C(=O)NCN2c1ccccc1)c1ccc(F)cc1 | – | 1.93% [at 42.5 µM] (inactive) |
| [Cl][Hg][c]1ccccc1 | 0.969 µM (active) | – |
| C[C@]12CC[C@@H]3c4ccc(OC(=O)N(CCCl)CCCl)cc4CC[C@H]3[C@@H]1CC[C@@H]2O | – | -14.9% [at 42.5 µM] (inactive) |
| C=CC(=O)OCCN(C)C | – | 0.326% (inactive) |
| O=C(O)C(O)C(O)C(=O)O (stereo not given) | – | -0.35% (inactive) |
| COC(=O)c1ccccc1S(=O)(=O)NC(=O)Nc1nc(C)cc(C)n1 | – | -3.76% (inactive) |
| CCCOc1nn(C(=O)NS(=O)(=O)c2ccccc2C(=O)OC)c(=O)n1C | 68.3 µM (active) | – |
| COC(=O)COc1ccc(Cl)cc1Cl | – | -8.07% (inactive) |
| CC(c1ccccc1)(c1ccc(O)cc1)c1ccc(O)cc1 | – | -39.1% (inactive) |
| CC(C)=CC1C(C(=O)OCc2coc(Cc3ccccc3)c2)C1(C)C (stereo not given) | 61.2 µM (active) and 61.1 µM (active) | – |
| CCOC(=O)C(Cl)Cc1cc(-n2nc(C)n(C(F)F)c2=O)c(F)cc1Cl (stereo not given) | – | 9.72% (inactive) |
| CN1C(=O)[C@@H](NC(=O)c2cc3ccccc3[nH]2)N=C(c2ccccc2)c2ccccc21 | – | 22.7% [at 42.5 µM] (inactive) |
| Oc1ccccc1Br | – | -0.751% (inactive) |
| O=C(O)c1cccc(Cl)c1 | – | -3.79% (inactive) |
| CC(C)(C)NCC(O)c1cc(Cl)c(N)c(C(F)(F)F)c1 (stereo not given) | – | -4.56% [at 42.5 µM] (inactive) |
| Clc1ccc(CCC(Cn2ccnc2)Sc2c(Cl)cccc2Cl)cc1 (stereo not given) | 13.3 µM (active) | – |
| Cc1ccc(C)c2ccccc12 | – | -3.06% (inactive) |
| ClC1=C(Cl)[C@]2(Cl)[C@H]3[C@H]([C@H]4C=C[C@H]3C4)[C@@]1(Cl)C2(Cl)Cl | 19.3 µM (active) | – |
| C=CCC1(C(C)CC)C(=O)NC(=O)NC1=O (stereo not given) | – | -6.88% [at 42.5 µM] (inactive) |

| Compound | Potency | activity, positive = activation |
| --- | --- | --- |
| CCC(C)Br (stereo not given) | – | 12% (inactive) |
| CCc1ccccc1N | – | -0.633% (inactive) |
| Oc1ccc(I)cc1 | – | -5.88% (inactive) |
| COc1cc(OC)nc(NC(=O)NS(=O)(=O)c2ncccc2OCC(F)(F)F)n1 | – | -5.21% (inactive) |
| CC(Cl)C(C)Cl (stereo not given) | – | 0.138% (inactive) |
| CC(O)(CS(=O)(=O)c1ccc(F)cc1)C(=O)Nc1ccc(C#N)c(C(F)(F)F)c1 (stereo not given) | – | -4.12% [at 42.5 µM] (inactive) |
| CCN(CC)C(=O)Cl | – | 1.26% (inactive) |
| O=C1C(I)=CC(=C(c2cc(I)c(O)c(I)c2)c2ccccc2C(=O)O)C=C1I | – | -22.5% [at 42.5 µM] (inactive) |
| O=CC=O | – | 0.708% (inactive) |
| CN1[C@@H]2CC[C@H]1CC(O)C2 (stereo not given in full) | – | -0.96% (inactive) |
| CC(O)C#N (stereo not given) | 61.1 µM (active) | – |
| N#CC(Br)(Br)C(N)=O | – | 1.67% (inactive) |
| OC(Cn1cncn1)(c1ccc(F)cc1)c1ccccc1F (stereo not given) | – | -9.23% (inactive) |
| CC(Oc1cc(Cl)c(Cl)cc1Cl)C(=O)O (stereo not given) | – | 0.908% (inactive) |
| CCOc1cc(OP(=S)(OC)OC)nc(CC)n1 | – | 0.797% (inactive) |
| [CH3][Hg][Cl] | 2.43 µM (active) | – |
| Cc1cc(OC(=O)N(C)C)nn1C(=O)N(C)C | – | -3.86% (inactive) |
| CC(C)(C)C(O)/C(=C\c1ccc(Cl)cc1Cl)n1cncn1 (stereo not given) | – | -9.9% (inactive) |
| COP(=O)(OC)OC(Br)C(Cl)(Cl)Br (stereo not given) | 27.3 µM (active) and 54.5 µM (active) | – |
| Clc1cc(Cl)c(-c2cc(Cl)c(Cl)cc2Cl)cc1Cl | – | -2.35% [at 42.5 µM] (inactive) |

— PubChem BioAssay (Tox21)
